Assay [1] can be described thus: inhibitors of TNFa-induced NFkB p65 translocation, primary screen, imaging, HUVEC, MLSMR starter and 10KST1 sets (AID 438;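 active means inhibition above 20% together with a positive visual image hit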;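 further: compound added about 3h40 before a 20 min TNFalpha stimulation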;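 on inhibition: signal is the nuclear over cytoplasmic p65 intensity ratio per well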). The conditions noted are these: HUVEC TNFa-induced p65 nuclear translocation; cell count: measured here: nuclei count (cytotoxicity indicator), at 2.08 µM; inhibition: at 2 µM, stronger effect = higher value, 0% TNFa-plus-vehicle, 100% no-TNFa wells.
Assay [2] in a line: reduction of polyQ htt aggregates in cells – imaging, exon1htt(103Q)mCFP cells, high-content imaging, primary screen (AID 483;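 active means visual image review flags a hit and inhibition of aggregation exceeds 20%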;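 further: compound exposure lasted 3 days before fixation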;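 on nuclei count: percent of the per-plate median nuclei count of sample wells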). The conditions noted are these: exon1htt(103Q)mCFP cell line, aggregate imaging, at 2 µM; inhibition of aggregation: stronger effect = higher value; nuclei count: measured here: cell count, toxicity.
Assay [3] in a line: endothelial E-selectin expression blockers – imaging, HUVEC, immunofluorescence, MLSMR starter and 10KST1 sets, primary screen (AID 487;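 active means visually confirmed hit in the image check and inhibition above 20%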;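 on inhibition: signal is fraction of cell area covered by stained E-selectin grains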;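 on nuclei count: 100% = median nuclei count of all wells on the same plate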). The conditions noted are these: HUVEC TNFalpha-induced E-selectin immunofluorescence imaging, at 2 µM; inhibition: stronger effect = higher value; nuclei count: measured here: cell number, toxicity.
Assay [4] concerns the target Voltage-gated potassium channel subunit beta-2 (Rattus norvegicus) (UniProt P62483). The assay is described as follows: inhibitors of rat Kvbeta2 reductase activity – biochemical, NADPH fluorescence, primary screen (AID 622;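 active means fluorescence slope higher than the sample average by over 3 SD, cut at about -0.22 in these data, passing the limit was not always enough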;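 further: slope of raw intensity against log time taken from 70 to 1610 s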). The conditions noted are these: recombinant KvBeta, 4-cyanobenzaldehyde reduction, at 10 µM, stronger effect = higher value.
The target is the same in assay [5]. The experiment in a line: enhancers of rat Kvbeta2 NADPH turnover – biochemical, NADPH fluorescence, primary screen (AID 623;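 active means NADPH fluorescence slope more negative than the mean of all samples by about 3 SD, 99.7% confidence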;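 further: fluorescence intensity change per second fitted from 20 to 320 s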). As to conditions: Recombinant KvBeta, NADPH fluorescence decrease slope, 10 min; at 10 µM; stronger effect = lower value.
In assay [6] the target is Alpha-2C adrenergic receptor (Homo sapiens) (UniProt P18825). The assay is described as follows: compounds altering alpha2C-coupled GIRK flux – cell-based, HEK293 alpha2C/GIRK1/2, thallium flux, primary screen (AID 624;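 active means fluorescence slope after compound addition differing from the mean of all screened samples at 99.7% confidence, in either direction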;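 further: slope of fluorescence ratio to pre-addition baseline per second over 15 to 24 s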). As to conditions: thallium flux BTC fluorescence, at 10 µM, actives lie on both sides.
A short description of assay [7]: blockers of RIG-like receptor reporter activation – cell-based, Sendai virus stimulus, luciferase, 10K MLSCN set, TLR/RLR signaling modifier project, primary screen (AID 602276).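 Further: firefly luciferase from ISG56 promoter only with Renilla not read in this screen; 0% = Sendai virus plus DMSO and 100% = medium plus DMSO without virus.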 As to conditions: HEK293 RL24 IRF3 luciferase reporter, at 10 µM, stronger effect = higher value. In general terms: In a reporter assay the amount or activity of a reporter protein is the signal.
Assay [8] can be described thus: TLR3 IRF3 reporter activation blockers – cell-based, poly I:C stimulus, luciferase, 10K MLSCN set, primary screen (AID 602277;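 active means inhibition of the reporter signal at or above 50%; inactive means inhibition below 50%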). The conditions noted are these: HEK293-TLR3 RL24 IRF3 luciferase reporter, at 10 µM, stronger effect = higher value.

The values below come from PubChem BioAssay.

The source made the active and inactive calls.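 How the source made its calls, unless noted: active means inhibition at or above 50% at 10 µM; inactive means inhibition below 50%.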

Chain of Alpha-2C adrenergic receptor (Homo sapiens) (P18825 whole entry, looked up): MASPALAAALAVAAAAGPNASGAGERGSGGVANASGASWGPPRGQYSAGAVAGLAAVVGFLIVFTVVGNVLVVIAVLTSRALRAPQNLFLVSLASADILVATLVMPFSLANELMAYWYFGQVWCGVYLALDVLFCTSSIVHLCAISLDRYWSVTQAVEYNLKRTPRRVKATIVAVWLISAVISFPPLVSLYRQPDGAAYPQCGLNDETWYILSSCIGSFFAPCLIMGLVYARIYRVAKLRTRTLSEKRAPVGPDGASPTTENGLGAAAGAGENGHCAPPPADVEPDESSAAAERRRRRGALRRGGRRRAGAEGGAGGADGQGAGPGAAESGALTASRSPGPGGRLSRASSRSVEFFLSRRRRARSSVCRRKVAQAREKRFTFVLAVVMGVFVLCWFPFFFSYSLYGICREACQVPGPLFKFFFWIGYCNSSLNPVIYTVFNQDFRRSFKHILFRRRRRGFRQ
Chain of Voltage-gated potassium channel subunit beta-2 (Rattus norvegicus) (P62483 whole entry, looked up): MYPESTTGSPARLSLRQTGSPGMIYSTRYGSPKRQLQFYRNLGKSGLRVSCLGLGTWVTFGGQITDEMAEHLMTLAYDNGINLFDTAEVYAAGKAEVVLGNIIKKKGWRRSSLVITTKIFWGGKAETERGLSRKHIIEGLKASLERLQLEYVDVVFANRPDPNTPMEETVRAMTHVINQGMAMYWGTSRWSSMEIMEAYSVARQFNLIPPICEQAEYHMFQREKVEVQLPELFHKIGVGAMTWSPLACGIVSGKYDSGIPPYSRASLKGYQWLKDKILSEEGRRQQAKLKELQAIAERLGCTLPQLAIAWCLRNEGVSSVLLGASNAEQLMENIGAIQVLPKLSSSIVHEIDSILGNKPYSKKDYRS

Take `C=CCSc1nnc(NC(=O)c2ccc(S(=O)(=O)NCC3CCCO3)cc2)s1` (centres undefined): the cell count in assay [1] worked out at 245. For the same compound, the inhibition in assay [1] is 5.1% (inactive); in assay [3], -146% (inactive); in assay [7], 4.11% (inactive); in assay [8], 11% (inactive). In addition, the inhibition of aggregation in assay [2] was -8.6% (inactive). The nuclei count in assay [2] turned out to be 88.4%; in assay [3] it was 114%. In assay [4], the fluorescence slope was -0.496 (inactive). Further, the NADPH fluorescence slope in assay [5] was -4.8e-05 (inactive). Moreover, in assay [6], the slope is 0.00603 (inactive).
Consider `O=C(CSc1ncccn1)NCc1ccccc1`, for which the cell count in assay [1] worked out at 362. Moreover, the inhibition is 2.5% (inactive) in assay [1], 36.4% (inactive) in assay [3], -29.7% (inactive) in assay [7] and -47.8% (inactive) in assay [8]. For the same compound, the inhibition of aggregation in assay [2] is 12.3% (inactive). Besides, the nuclei count in assay [2] is 103%; in assay [3], 120%. Besides, the fluorescence slope in assay [4] is -0.531 (inactive). In assay [5], the NADPH fluorescence slope is 3.2e-05 (inactive). The slope in assay [6] is 0.00529 (inactive).
For the compound `CN(C1CCCCC1)S(=O)(=O)c1ccc(S(=O)(=O)N2CCN(CCC#N)CC2)cc1`, the cell count in assay [1] was found to be 698. The inhibition in assay [1] was 0% (inactive); in assay [3], -53.2% (inactive); in assay [7] it was 3.23% (inactive); in assay [8], 15.8% (inactive). Further, the inhibition of aggregation in assay [2] was 28.2% (inactive). Besides, the figures for the nuclei count in assay [2] and in assay [3] were 124% and 107%, respectively. Further, the fluorescence slope in assay [4] is -0.527 (inactive). The NADPH fluorescence slope in assay [5] was -3.3e-06 (inactive). The slope in assay [6] is 0.00618 (inactive).
In the case of `COc1ccc(OC)c(C2C(C(=O)Nc3ccc(F)cc3)=C(C)Nc3nc(CCCO)nn32)c1` (centres undefined), the cell count in assay [1] was 666. The inhibition in assay [1] was 7.1% (inactive); in assay [3], -44% (inactive); in assay [7], 0.814% (inactive); in assay [8] it was 11.9% (inactive). In addition, the inhibition of aggregation in assay [2] was -11.2% (inactive). Also, the nuclei count in assay [2] came to 117%; in assay [3], 109%. Further, the fluorescence slope in assay [4] was -0.427 (inactive). In assay [5], the NADPH fluorescence slope is 8.4e-06 (inactive). The slope in assay [6] was 0.00613 (inactive).
As for `CCCCOn1c(C)c(C(=O)OCC)c2c3nonc3ccc21`, the cell count in assay [1] stood at 596. Also, the inhibition in assay [1] was -27.1% (inactive); in assay [3], -12.4% (inactive); in assay [7], -10.2% (inactive); in assay [8] it was -12.6% (inactive). For the same compound, the inhibition of aggregation in assay [2] was -30.2% (inactive). The nuclei count in assay [2] amounted to 116%; in assay [3], 101%. Besides, the fluorescence slope in assay [4] is -0.458 (inactive). Also, the NADPH fluorescence slope in assay [5] was 6.8e-06 (inactive). For the same compound, in assay [6], the slope was 0.00452 (inactive).
Regarding `O=C(c1ccco1)N1CCN(C(=O)C2CC(c3ccc(F)cc3)=NO2)CC1` (centres undefined), the cell count in assay [1] came to 448. Also, the inhibition was -12.3% (inactive) in assay [1], -12.7% (inactive) in assay [3], 7.52% (inactive) in assay [7] and 13.1% (inactive) in assay [8]. Also, the inhibition of aggregation in assay [2] is -13.2% (inactive). Moreover, the nuclei count in assay [2] turned out to be 106%; in assay [3] it was 112%. Further, the fluorescence slope in assay [4] was -0.622 (inactive). Also, in assay [5], the NADPH fluorescence slope was 2.2e-07 (inactive). Further, the slope in assay [6] is 0.00657 (inactive).
Consider `COc1ccc(CN2C(=O)[C@@H]3C(c4ccc(F)cc4)=NO[C@@H]3C2=O)cc1`, for which, in assay [1], the cell count is 338. Further, the inhibition in assay [1] was -10.5% (inactive); in assay [3] it was -34.5% (inactive); in assay [7], 13.4% (inactive); in assay [8] it was 23.3% (inactive). For the same compound, the inhibition of aggregation in assay [2] is -8.2% (inactive). Further, the nuclei count in assay [2] worked out at 87.7%; in assay [3], 113%. For the same compound, in assay [4], the fluorescence slope is -0.302 (inactive). Further, the NADPH fluorescence slope in assay [5] is -5.3e-05 (inactive). Also, in assay [6], the slope is 0.00504 (inactive).
As to `Cc1ccc(C(=O)NCc2ccc3c(c2)OCO3)cc1S(=O)(=O)N1CCCCC1`, the cell count in assay [1] is 437. Besides, the inhibition in assay [1] was 4.7% (inactive); in assay [3] it was -39.8% (inactive); in assay [7], -2.9% (inactive); in assay [8] it was -10.9% (inactive). Moreover, in assay [2], the inhibition of aggregation is -2.6% (inactive). Moreover, the nuclei count worked out at 99.9% in assay [2] and 113% in assay [3]. In addition, in assay [4], the fluorescence slope was -0.451 (inactive). Also, the NADPH fluorescence slope in assay [5] is 4.6e-05 (inactive). Moreover, the slope in assay [6] was 0.00487 (inactive).
Turning to `COc1ccc2cc(C(c3nnnn3C3CCCCC3)N3CCCCCC3)c3nnnn3c2c1` (centres undefined), in assay [1], the cell count stood at 828. The inhibition in assay [1] was -6.7% (inactive); in assay [3] it was -10.3% (inactive); in assay [7], 7.67% (inactive); in assay [8], -2.36% (inactive). In assay [2], the inhibition of aggregation is -7.5% (inactive). For the same compound, the nuclei count in assay [2] amounted to 108%; in assay [3] it was 114%. Besides, in assay [4], the fluorescence slope is -0.444 (inactive). Moreover, the NADPH fluorescence slope in assay [5] was -3.1e-06 (inactive). For the same compound, the slope in assay [6] is 0.00937 (inactive).
For `O=C(CCS(=O)(=O)c1cccc2nsnc12)NCc1ccccc1`, the cell count in assay [1] turned out to be 718. Further, the inhibition was 3.1% (inactive) in assay [1], -24.5% (inactive) in assay [3], -2.94% (inactive) in assay [7] and 5.74% (inactive) in assay [8]. Besides, the inhibition of aggregation in assay [2] is -14.8% (inactive). The values for the nuclei count in assay [2] and in assay [3] were 93.6% and 114%, respectively. Besides, the fluorescence slope in assay [4] was -0.567 (inactive). Further, in assay [5], the NADPH fluorescence slope is 3.6e-05 (inactive). Also, the slope in assay [6] was 0.00505 (inactive).
As to `Cc1csc2nc(CNC(=O)c3ccco3)cn12`, the cell count in assay [1] worked out at 518. For the same compound, the inhibition in assay [1] is -8.8% (inactive); in assay [3] it was -27.7% (inactive); in assay [7], -23.7% (inactive); in assay [8], -70.6% (inactive). Besides, the inhibition of aggregation in assay [2] was -5.9% (inactive). Moreover, the results for the nuclei count in assay [2] and in assay [3] were 90.4% and 71%, respectively. Besides, in assay [4], the fluorescence slope is -0.511 (inactive). The NADPH fluorescence slope in assay [5] was -5.4e-05 (inactive). Besides, the slope in assay [6] was 0.00553 (inactive).
As to `C=CCN1C(=O)C2(/C(=C(\O)c3ccc4c(c3)OCCO4)C(=O)C(=O)N2CCCOC)c2ccccc21` (centres undefined), in assay [1], the cell count came to 390. Besides, the inhibition in assay [1] was 8.6% (inactive); in assay [3], -37.2% (inactive); in assay [7] it was 20.5% (inactive); in assay [8], 21.2% (inactive). In addition, the inhibition of aggregation in assay [2] is 0.7% (inactive). Besides, the nuclei count in assay [2] was 104%; in assay [3], 128%. Moreover, in assay [4], the fluorescence slope was -0.465 (inactive). In addition, the NADPH fluorescence slope in assay [5] is -1.1e-05 (inactive). Moreover, in assay [6], the slope was 0.00507 (inactive).
Consider `N#CC1=C(SCC(=O)c2cc3ccccc3oc2=O)NC(=O)C(C#N)C12CCCC2` (centres undefined), for which the cell count in assay [1] turned out to be 639. Moreover, the inhibition in assay [1] was -36.2% (inactive); in assay [3], -47.7% (inactive); in assay [7] it was 23% (inactive); in assay [8], 31.4% (inactive). Besides, the inhibition of aggregation in assay [2] is 14.2% (inactive). Further, the nuclei count in assay [2] came to 104%; in assay [3], 123%. In assay [4], the fluorescence slope was -0.493 (inactive). Also, the NADPH fluorescence slope in assay [5] is -5.2e-05 (inactive). For the same compound, the slope in assay [6] was 0.00421 (inactive).
For `CCOC(=O)N1CCN(C(=O)CSc2nnc(-c3cc(OC)cc(OC)c3)o2)CC1`, the cell count in assay [1] was found to be 228. Moreover, the inhibition in assay [1] is 8.2% (inactive); in assay [3], -54.1% (inactive); in assay [7], 12.2% (inactive); in assay [8] it was 29.1% (inactive). For the same compound, in assay [2], the inhibition of aggregation is -10.3% (inactive). Besides, the values for the nuclei count in assay [2] and in assay [3] were 67.5% and 99.6%, respectively. Moreover, in assay [4], the fluorescence slope was -0.398 (inactive). Also, the NADPH fluorescence slope in assay [5] is -5.6e-05 (inactive). For the same compound, the slope in assay [6] was 0.00254 (inactive).

Usually inhibition stands for the drop in the measured response relative to a control, in per cent.
